Among the test systems are SK-MEL-2 melanoma; EKVX NSCLC; SN12C renal; UO-31 renal; TK-10 renal; ACHN renal; CAKI-1 renal; A498 renal; CCRF-CEM leukemia; MOLT-4 leukemia; SR leukemia; RPMI-8226 leukemia; OVCAR-8 ovarian; OVCAR-5 ovarian; OVCAR-4 ovarian; IGROV1 ovarian; OVCAR-3 ovarian; HS 578T breast; NCI/ADR-RES ovarian; SK-OV-3 ovarian.
Holding throughout (assay): NCI-60 one-dose screen, 48 h (100 = growth as untreated, 0 = no growth, -100 = all killed)
Common to all, as to settings: 10 µM unless noted

Compounds without any hit were thinned out: in the full panel of roughly 83,000, 20% have a hit.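 How to read the values: 0–100, growth inhibition (40 = 60% inhibited); 0, no net growth; -100 to 0, cell death (-40 = 40% of starting cells died; -100 = all dead).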 Unmarked numbers belong to inactive results. The source made the active and inactive calls. Rule for the calls: active = growth percent below 10; inactive = the rest.

Turning to `CC(C)(C)CC(C)(C)c1ccc(OCCOCC[N+](C)(C)Cc2ccccc2)cc1`, the growth in the assay on SK-MEL-2 melanoma was -69.4% (active); with EKVX NSCLC, 22.3%; in the assay on SN12C renal it was -29.2% (active); in the assay on UO-31 renal it was 86.1%; with TK-10 renal it was -0.335% (active); with ACHN renal, 73.2%. Further, the growth is 97.3% in the assay with CAKI-1 renal; 17.7% in the assay on A498 renal; -25.8% (active) in the assay with CCRF-CEM leukemia; -20% (active) in the assay with MOLT-4 leukemia; -50.8% (active) in the assay on SR leukemia; -60.3% (active) in the assay on RPMI-8226 leukemia. In addition, the growth in the assay on OVCAR-8 ovarian was -65.7% (active); in the assay with OVCAR-5 ovarian it was 29.6%; with OVCAR-4 ovarian, -16% (active); in the assay on IGROV1 ovarian, -45.9% (active); in the assay with OVCAR-3 ovarian, -35% (active); in the assay with HS 578T breast, 26.1%. In addition, in the assay on NCI/ADR-RES ovarian, the growth is 112%.
Turning to `CCOC(=O)c1csc(NC(=O)COc2cccc(/C=C3\CSc4ccccc4C3=O)c2)n1`, the growth is -49.8% (active) in the assay on SK-MEL-2 melanoma; -36.2% (active) in the assay with EKVX NSCLC; 74.8% in the assay on SN12C renal; -35.1% (active) in the assay on UO-31 renal; 68.6% with TK-10 renal; 45.5% with ACHN renal. Also, the growth in the assay with CAKI-1 renal is 2.32% (active); in the assay with A498 renal it was 115%; with CCRF-CEM leukemia it was -61.3% (active); in the assay on MOLT-4 leukemia, -50.9% (active); in the assay on SR leukemia it was -86.4% (active); in the assay with RPMI-8226 leukemia, -71.2% (active). Moreover, the growth with OVCAR-8 ovarian is 20.3%; with OVCAR-5 ovarian, 56.4%; in the assay with OVCAR-4 ovarian, 83.6%; with SK-OV-3 ovarian, 35%; in the assay on OVCAR-3 ovarian, -25.7% (active); with HS 578T breast, -11% (active). For the same molecule, in the assay on NCI/ADR-RES ovarian, the growth was 44.1%.
With `O=C(CN1C(=O)/C(=C/c2ccc(Cl)cc2)SC1=S)NCCCN1CCOCC1`, the growth in the assay on SK-MEL-2 melanoma is 111%; in the assay on EKVX NSCLC, 90.7%; with SN12C renal, 94.7%; in the assay on UO-31 renal it was 83.2%; in the assay with TK-10 renal, 117%; in the assay with ACHN renal it was 94.6%. Also, the growth with CAKI-1 renal was 89.4%; in the assay with A498 renal it was 104%; with CCRF-CEM leukemia, 105%; in the assay on MOLT-4 leukemia it was 102%; in the assay on SR leukemia, 97.8%; with RPMI-8226 leukemia it was 96%. The growth with OVCAR-8 ovarian is 103%; with OVCAR-5 ovarian it was 103%; in the assay with OVCAR-4 ovarian it was 93.5%; in the assay with SK-OV-3 ovarian it was 97.8%; with OVCAR-3 ovarian, 101%; with HS 578T breast, 84.2%. The growth in the assay on NCI/ADR-RES ovarian is 99.9%.
With `Cc1ccc(NS(=O)(=O)c2ccc(-c3cnc(C4CC4)o3)cc2)cc1C`, the growth was 38.5% in the assay with SK-MEL-2 melanoma; 27% with EKVX NSCLC; 43.6% in the assay with SN12C renal; 38.5% with UO-31 renal; 44% in the assay with TK-10 renal; 40.7% in the assay with ACHN renal. For the same molecule, the growth in the assay on CAKI-1 renal was 27.2%; in the assay with A498 renal it was -15.8% (active); with CCRF-CEM leukemia, 23.5%; in the assay with MOLT-4 leukemia it was 30.1%; in the assay on RPMI-8226 leukemia, 12.4%; in the assay with OVCAR-8 ovarian, 28.2%. Moreover, the growth is 37.6% in the assay with OVCAR-5 ovarian; 43.2% in the assay with OVCAR-4 ovarian; 30.7% with SK-OV-3 ovarian; 29.5% in the assay on IGROV1 ovarian; -1.67% (active) in the assay on OVCAR-3 ovarian; 14.3% in the assay with HS 578T breast. In addition, the growth in the assay with NCI/ADR-RES ovarian was -10.9% (active).
Regarding `Cc1ccc(C2=NN3C(C2)c2cc(Br)ccc2OC32CCN(Cc3ccccc3)CC2)o1` (stereo unspecified), the growth was 100% in the assay on SK-MEL-2 melanoma; 86.3% in the assay with EKVX NSCLC; 91.5% in the assay with SN12C renal; 58.6% in the assay with UO-31 renal; 116% in the assay with TK-10 renal; 98.7% with ACHN renal. Further, the growth in the assay with CAKI-1 renal is 71.6%; with A498 renal it was 105%; with CCRF-CEM leukemia, 80.3%; in the assay with MOLT-4 leukemia, 79.6%; in the assay on SR leukemia it was 90.2%; in the assay with RPMI-8226 leukemia, 80.8%. The growth in the assay on OVCAR-5 ovarian is 109%; with OVCAR-4 ovarian, 94.3%; in the assay on SK-OV-3 ovarian, 93.7%; in the assay on OVCAR-3 ovarian it was 96.6%; in the assay with HS 578T breast it was 92%; with NCI/ADR-RES ovarian, 94%.
For the molecule `CSc1nc(NCc2ccccc2)c(C#N)c(-c2cccc([N+](=O)[O-])c2)n1`, the growth with SK-MEL-2 melanoma was 102%; with EKVX NSCLC it was 85.4%; with SN12C renal, 93.2%; in the assay on UO-31 renal it was 78.3%; in the assay with TK-10 renal, 124%; with ACHN renal, 95.6%. Also, the growth was 75.4% in the assay with CAKI-1 renal; 66.1% in the assay with A498 renal; 99.7% in the assay with CCRF-CEM leukemia; 103% in the assay on MOLT-4 leukemia; 100% with RPMI-8226 leukemia; 95% in the assay on OVCAR-8 ovarian. In addition, the growth was 90.7% in the assay with OVCAR-5 ovarian; 88.5% in the assay with OVCAR-4 ovarian; 97.1% with SK-OV-3 ovarian; 99.9% in the assay with IGROV1 ovarian; 111% with OVCAR-3 ovarian; 92% with HS 578T breast. In the assay with NCI/ADR-RES ovarian, the growth is 95.2%.
Consider `O=C(N/N=C/c1c[nH]c2ccccc12)c1cc(-c2ccccc2)on1`, for which the growth was 101% with SK-MEL-2 melanoma; 87.9% in the assay with EKVX NSCLC; 92.3% with SN12C renal; 60.7% in the assay on UO-31 renal; 125% in the assay on TK-10 renal; 87.6% in the assay on ACHN renal. Also, the growth with CAKI-1 renal is 69.7%; with A498 renal it was 78.6%; with CCRF-CEM leukemia, 46.1%; with MOLT-4 leukemia it was 69.5%; with RPMI-8226 leukemia, 90%; in the assay on OVCAR-8 ovarian, 102%. Moreover, the growth is 97.5% in the assay with OVCAR-5 ovarian; 85.6% in the assay with OVCAR-4 ovarian; 91% with SK-OV-3 ovarian; 87.2% with IGROV1 ovarian; 103% with OVCAR-3 ovarian; 94.4% in the assay on HS 578T breast. Besides, in the assay on NCI/ADR-RES ovarian, the growth is 84.3%.
For the molecule `O=C(COc1cccc(/C=C2\COc3ccc(Cl)cc3C2=O)c1)c1ccc(Cl)cc1`, the growth with SK-MEL-2 melanoma was 54.2%; with EKVX NSCLC, 101%; in the assay on SN12C renal, 97.3%; in the assay with UO-31 renal it was 69.3%; with TK-10 renal, 98.4%; with ACHN renal it was 91%. Besides, the growth in the assay with CAKI-1 renal was 84.2%; in the assay on A498 renal, 111%; with CCRF-CEM leukemia, 2.99% (active); with MOLT-4 leukemia, 41.2%; in the assay on RPMI-8226 leukemia, -11.4% (active); in the assay with OVCAR-8 ovarian, 91.7%. For the same molecule, the growth is 81.1% with OVCAR-5 ovarian; 90.5% in the assay on OVCAR-4 ovarian; 99% in the assay with SK-OV-3 ovarian; 38.3% with IGROV1 ovarian; 87.4% in the assay on OVCAR-3 ovarian; 72.3% in the assay on HS 578T breast. Also, the growth with NCI/ADR-RES ovarian is 84%.

(Values after PubChem BioAssay (NCI).)
